HCV inh: blocks hepatitis C virus; Huh7.5.1 HCVcc-Cre infection, luciferase reporter, 44 h; Potency, µM (highest dose often 41.8 µM), actives largely listed as inhibitors; 340,000 compounds, 3.4% hits; AID 651820
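HCVcc-Cre virus at an moi near 0.5 was added right after compound to cells cultured 4 h from seeding (1,000 cells/well). Luciferase activity was determined 44 h later, 15 min after substrate addition at RT.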
Pf growth 96h: P. falciparum growth inhibition at 96 hours; Potency, µM (titrated, usually from 28.7 µM), hits mostly inhibitors; AID 504834; P. falciparum luciferase reporter growth, 96 h; 320,000 compounds, 6.9% hits
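Erythrocytes infected with luciferase-expressing P. falciparum were dispensed at 2% hematocrit and 0.05% parasitemia (final), then incubated with compounds 96 hours at 37 C in 5% CO2. Luminescence after detection reagent addition reported growth.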
AMA1-RON2 inh: AMA1-RON2 (P. falciparum) interaction inhibition | AlphaScreen AMA1-biotinylated RON2 peptide binding | Potency, µM (series often up to 58.2 µM), actives largely listed as inhibitors | 360,000 compounds, 0.2% hits; note: nearly all actives have a fitted effect of over 45% in size
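AMA1 (3D7) with his tag at 25 nM final met compounds first, then biotinylated RON2 peptide at 25 nM; detection used donor plus acceptor beads, 10 µg/mL apiece, read by AlphaScreen after 30 min at room temperature.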
Shiga toxin inh: Shiga toxin inhibition | Vero cells, Shiga toxin protein synthesis inhibition reporter | inhibition, % at 38.7 µM | 290,000 compounds, 9.2% hits | AID 2315; in the data active = inhibition mostly above about 28%, no sharp cut-off; inactive = mostly below about 43%
Cycloheximide cs: counter-screen for Shiga toxin inhibitors: cycloheximide protein synthesis inhibition; cell reporter, cycloheximide protein synthesis inhibition counterscreen; max response, %; 300,000 compounds, 12% hits; AID 2314; in the data active = max response mostly above about 13%, no sharp cut-off; inactive = mostly below about 14%; note: read at 38.3 µM for the half of the compounds with a filed dose
Pf growth 48h: inhibits P. falciparum growth in the first generation, 48 h; P. falciparum luciferase growth in erythrocytes, 48 h; 310,000 compounds, 5.9% hits; AID 504832; Potency, µM (series often up to 28.7 µM), most hits filed as inhibitors
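Luminescence readout; reporter = integrated firefly luciferase in P. falciparum. RBC culture at 2% hematocrit, 0.1% parasitemia final, 37 C/5% CO2; decreased signal taken as growth inhibition.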
Large screens that a line does not name were inactive; ! = repeats disagree. Compounds with a hit are over-represented: about 21% of the library has one in this group of screens. Unless noted, calls come from the whole dose curve; as a rule, active = well fitted curve in the direction sought with a large enough effect; inconclusive = small, poorly fitted or top-dose-only effect, or another doubt; inactive = no such curve, though single readings can be large; an effect the other way counts as inactive or inconclusive.

CN(CC(=O)Nc1ccc(Cl)c(Cl)c1)C(=O)C12CC3CC(CC(C3)C1)C2	HCV inh inconclusive, Pf growth 96h 7.4µM, Pf growth 48h inconclusive
Cc1ccccc1NC(=S)NC(NC(=O)c1ccccc1C)C(Cl)(Cl)Cl (configuration not stated)	HCV inh inconclusive, Pf growth 96h 2.62µM, Pf growth 48h inconclusive
Cc1ccc(CNC(=O)CSc2ccc(-c3ccccn3)nn2)cc1	AMA1-RON2 inh inconclusive
COc1ccc(NC(=S)NC(NC(=O)C(C)C)C(Cl)(Cl)Cl)c([N+](=O)[O-])c1 (configuration not stated)	Pf growth 48h 2.6µM
C/C(=N\NC(=S)Nc1ccc(C)c(C)c1)c1ccc(N2CCOCC2)cc1	HCV inh inconclusive, Pf growth 96h 3.7µM, Shiga toxin inh 24, Cycloheximide cs 23, Pf growth 48h 12µM
CCCC(=O)Nc1nc2c(ncn2[C@@H]2O[C@H]3COP(=O)(O)O[C@@H]3[C@@H]2OC(=O)CCC)c(=O)[nH]1	none (no result: HCV inh, Pf growth 96h, AMA1-RON2 inh, Pf growth 48h)
COc1ccc(OC)c(-c2csc(N(CC3CCCO3)C(=O)C3CCCCC3)n2)c1 (configuration not stated)	HCV inh inconclusive, Pf growth 48h 2.9µM
CC(C)NC(=O)c1cc(C2CCCCN2S(=O)(=O)c2ccccc2)on1 (configuration not stated)	none (no result: HCV inh, Pf growth 96h, Shiga toxin inh, Cycloheximide cs, Pf growth 48h)
O=C(N/N=C/c1cccnc1)c1ccc(CN2c3cccc4cccc(c34)S2(=O)=O)cc1	HCV inh inconclusive, Pf growth 96h inconclusive
O=C(N/N=C/c1cccnc1)c1cc(-c2ccccc2OCc2ccccc2)n[nH]1	HCV inh inconclusive, Pf growth 96h inconclusive, Pf growth 48h 10µM
S=C1SCN(Cc2cccnc2)CN1Cc1cccnc1	Pf growth 96h inconclusive, Pf growth 48h 1.9µM
COc1ccc(CCNC(=O)C(=O)NCC2OCCN2S(=O)(=O)c2ccc(Cl)cc2)cc1 (configuration not stated)	HCV inh 11µM
COc1ccc(C(=O)Nc2nnc(-c3cccs3)s2)cc1	HCV inh inconclusive, Shiga toxin inh 60, Cycloheximide cs 43 (no result: Pf growth 48h)
Cc1ccccc1C(=O)NC(NC(=S)Nc1ccc(S(N)(=O)=O)cc1)C(Cl)(Cl)Cl (configuration not stated)	Pf growth 96h inconclusive, Pf growth 48h inconclusive
CN(C)Cc1nc2ccccc2c(=O)n1Cc1nc(C(C)(C)C)cs1	HCV inh inconclusive, Pf growth 48h 13.1µM
COC(=O)c1cnn2c(C(F)(F)F)cc(-c3ccc(F)cc3)nc12	Pf growth 96h inconclusive
COC(=O)c1cc(C#N)c(SCc2ccccc2)nc1C	none (no result: Pf growth 96h)
CCOc1ccc(-c2nnc(NC(=O)c3ccc(OCC(C)C)c(OC)c3)o2)cc1	Pf growth 96h inconclusive, Cycloheximide cs 25
CC(=O)c1csc(CS(=O)(=O)c2ccccn2)n1	none
Cc1cc(NC(=O)Nc2ccc(Cl)cc2)n(C)n1	none
O=C(NC1CC1)C1=C[C@@H](c2ccccc2)C[C@@H](OCc2ccc(CO)cc2)O1	Pf growth 96h inconclusive, Pf growth 48h inconclusive
Cc1csc2ncc(C(=O)Nc3ccc4c(c3)OCCO4)c(=O)n12	Shiga toxin inh 117.3, Cycloheximide cs 58.5
O=C(NCCc1ccc(Cl)cc1)c1cc(S(=O)(=O)N2CCCCC2)c[nH]1	Pf growth 48h inconclusive
O=C(O)/C=C/C(=O)Nc1ccc(OCc2ccccc2)cc1	Cycloheximide cs 19
Cc1cc(C)nc(NC(=O)/C=C/c2cccs2)c1	HCV inh inconclusive
CN(CC(=O)Nc1ccccc1C(F)(F)F)C(=O)c1cccc(-n2cccc2)c1	AMA1-RON2 inh inconclusive (no result: Shiga toxin inh, Cycloheximide cs)
CC(C)N1C(=O)c2ccccc2C1C(=O)NCCc1ccccc1 (configuration not stated)	Pf growth 96h 8.28µM
Cc1nc2ccc([N+](=O)[O-])cc2s1	none
Cc1c(C(=O)C(=O)N2CCN(Cc3ccc4c(c3)OCO4)CC2)c2ccccc2n1C	Pf growth 48h inconclusive
O=C(O)Cn1c(=O)c(-c2ccccc2)nc2ccccc21	Pf growth 96h 7.38µM
CCC(c1nnnn1-c1ccc2c(c1)OCCO2)N1CCN(C)CC1 (configuration not stated)	none (no result: HCV inh, Pf growth 96h, Shiga toxin inh, Cycloheximide cs, Pf growth 48h)
COc1ccc(N(C)C(=S)Oc2ccc(C(=O)Nc3ccccc3)cc2)cc1	Pf growth 96h inconclusive, Pf growth 48h inconclusive (no result: HCV inh, AMA1-RON2 inh)
O=C(CS(=O)CC(=O)Nc1cccnc1)Nc1ccc(F)cc1 (configuration not stated)	Pf growth 48h inconclusive
Cc1ccc2[nH]c3c(=O)n(CC(=O)Nc4ccccc4N4CCN(C)CC4)ncc3c2c1	HCV inh inconclusive, Pf growth 96h inconclusive, Pf growth 48h inconclusive
CN(C)/C=C/C(=O)c1cnc(-c2ccc(Cl)cc2)s1	Shiga toxin inh 97, Cycloheximide cs 51
O=C(O)c1nc(-c2ccccc2)c(C(=O)NC2CC2)[nH]1	none (no result: HCV inh, Pf growth 96h, Shiga toxin inh, Cycloheximide cs, Pf growth 48h)
CCOC(=O)c1cc(C(=O)NNC(=O)c2cccc([N+](=O)[O-])c2)c(C)nc1C	HCV inh inconclusive (no result: Shiga toxin inh, Cycloheximide cs)
COc1ccc(NC(=S)N/N=C/c2cccn2Cc2ccccc2F)cc1	Pf growth 48h inconclusive
Nc1ccc(NC(=O)c2ccc(C(=O)Nc3ccc(N)cc3)cc2)cc1	none
COc1ccccc1C(=O)NC(=O)COC(=O)c1cnc(C)cn1	none (no result: Shiga toxin inh, Cycloheximide cs)
CCCCCCN1CCN(C2CN(Cc3ccccc3)S(=O)(=O)C2)CC1 (configuration not stated)	none (no result: HCV inh, Pf growth 96h, Shiga toxin inh, Cycloheximide cs, Pf growth 48h)
O=C(CSc1ccc(-c2ccccn2)nn1)NCc1ccc(Cl)cc1	AMA1-RON2 inh 14µM, Pf growth 48h inconclusive
CCN(c1cccc(C)c1)S(=O)(=O)c1cc(CN2C(=O)c3cccnc3C2=O)ccc1OC	Shiga toxin inh 92.2, Cycloheximide cs 19.2
COc1ccc(NS(=O)(=O)c2cc(NC(=O)[C@@H](NC(=O)c3ccccc3)C(C)C)ccc2C)cc1	HCV inh inconclusive, Pf growth 96h 9.3µM, Pf growth 48h 9.3µM
CCCOC(=O)c1ccc(NC(=O)c2ccccc2[N+](=O)[O-])cc1	HCV inh inconclusive, Pf growth 96h inconclusive, Shiga toxin inh 91.4, Cycloheximide cs 37.7
COc1cc(CCC(=O)Nc2nnc(C)s2)cc(OC)c1OC	HCV inh inconclusive
C/C(=N/NC(=O)CNC(=O)CCc1ccccc1)c1ccc(Cl)cc1	Cycloheximide cs 7.1
Cc1ccc(-c2nc(CN3CCN(C(=O)C4CCCO4)CC3)cs2)cc1 (configuration not stated)	Cycloheximide cs 13.8 (no result: HCV inh)
C=C(CC[C@@H](C)[C@H]1CCC2[C@]1(C)CC[C@]13C[C@@]14CCC(OC(=O)/C=C/c1ccc(O)c(OC)c1)C(C)(C)[C@@H]4CC[C@@]23C)C(C)C (some centres not stated)	Pf growth 96h inconclusive (no result: HCV inh, AMA1-RON2 inh, Shiga toxin inh, Cycloheximide cs)
Cc1cccc(C)c1N=C1SC(CC(=O)Nc2c(C)cccc2C)C(=O)N1CCc1ccccn1 (configuration not stated)	Pf growth 96h 9.3µM, Pf growth 48h 9.3µM
COc1cc(OC)cc(C(=O)N[C@H](C(=O)Nc2nc3ccc(S(C)(=O)=O)cc3s2)C(C)C)c1	Pf growth 96h inconclusive, Pf growth 48h 4.7µM
CN1c2ccccc2C(=O)NC1c1ccc(Cl)cc1 (configuration not stated)	Cycloheximide cs 12
O=C(O)C1C2CC(C(Br)C2Br)C1C(=O)O (configuration not stated)	none (no result: Pf growth 96h, Shiga toxin inh, Cycloheximide cs, Pf growth 48h)
CCCCCCCCCCOC(=O)Cn1c(COc2ccccc2OC)[n+](C)c2ccccc21	HCV inh 14.1µM, Pf growth 96h inconclusive, Pf growth 48h 1.65µM
CC(C)(C)C(=O)NCCCC(=O)O	Pf growth 48h inconclusive (no result: HCV inh, AMA1-RON2 inh, Shiga toxin inh, Cycloheximide cs)
CC(=O)OC1CCC2(C)C(CCC3C2CC(=O)C2(C)C3CC(C3CCCC3=O)C2C(C)=O)C1 (configuration not stated)	none (no result: Pf growth 96h, Shiga toxin inh, Cycloheximide cs, Pf growth 48h)
COC(=O)c1cccc(NC(=O)NC23CC4CC(CC(C4)C2)C3)c1	HCV inh inconclusive, Pf growth 96h inconclusive (no result: Pf growth 48h)
O=C(COC(=O)Cn1cc(C(F)(F)F)ccc1=O)NCc1ccccc1	none (no result: Shiga toxin inh, Cycloheximide cs)
C=C(C)CSc1nnc(CCCCCNC(=O)OC(C)(C)C)o1	HCV inh inconclusive

Source: PubChem BioAssay (National Center for Advancing Translational Sciences (NCATS))
